# Measurements reported in PMC7862700, “An all-to-all approach to the identification of sequence-specific readers for epigenetic DNA modifications on cytosine”.
# What was measured:
# Test in all cases: DAPPL (digital affinity profiling via proximity ligation, sequencing); 10 mM Tris-HCl pH 7.5, 50 mM NaCl, 1 mM DTT, 4% glycerol, room temperature, 30 min; GST-TFs on glutathione beads, 16-mer random dsDNA library, 0.1% formaldehyde crosslink after washing; high values mean tight binding
# FLI1 = molecular target: T1, FLI1 (Homo sapiens, UniProt Q01543 1-452); settings: protein: recombinant; tags: N-terminal GST; dsDNA, one strand shown
# T1 sequence: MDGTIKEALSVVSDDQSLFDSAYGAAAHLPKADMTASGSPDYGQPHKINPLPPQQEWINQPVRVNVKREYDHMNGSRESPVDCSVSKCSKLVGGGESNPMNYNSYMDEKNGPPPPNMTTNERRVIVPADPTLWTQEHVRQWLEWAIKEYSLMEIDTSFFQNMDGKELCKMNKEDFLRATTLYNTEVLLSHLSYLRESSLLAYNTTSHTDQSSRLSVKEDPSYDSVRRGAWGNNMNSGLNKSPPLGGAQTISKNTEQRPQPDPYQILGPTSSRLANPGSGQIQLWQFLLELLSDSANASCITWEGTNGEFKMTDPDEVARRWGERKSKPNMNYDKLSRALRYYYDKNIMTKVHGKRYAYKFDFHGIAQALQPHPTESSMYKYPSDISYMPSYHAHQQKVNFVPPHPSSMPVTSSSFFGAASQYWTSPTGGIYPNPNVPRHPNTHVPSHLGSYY
# How it was run: (§1)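 Sequencing on an Illumina NextSeq500 followed washing, crosslinking with 0.1% formaldehyde, proximity ligation (BsaI/T4 ligase, 1 h, 37 °C) and PCR amplification of pools that had been incubated for 30 min at room temperature with 200 nmole of a random double-stranded 16-mer DNA library in Tris/NaCl/DTT/glycerol buffer. Each pool held DNA-barcoded human transcription factors, expressed in yeast as GST fusions and captured on glutathione beads, plus a tag-only sample. Binding signal is a hexamer's read frequency for a factor divided by its frequency in the tag-only sample.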
# ELK1 = molecular target: T2, ELK1 (Homo sapiens, UniProt P19419 1-428); settings: protein: recombinant; tags: N-terminal GST; dsDNA, one strand shown
# T2 sequence: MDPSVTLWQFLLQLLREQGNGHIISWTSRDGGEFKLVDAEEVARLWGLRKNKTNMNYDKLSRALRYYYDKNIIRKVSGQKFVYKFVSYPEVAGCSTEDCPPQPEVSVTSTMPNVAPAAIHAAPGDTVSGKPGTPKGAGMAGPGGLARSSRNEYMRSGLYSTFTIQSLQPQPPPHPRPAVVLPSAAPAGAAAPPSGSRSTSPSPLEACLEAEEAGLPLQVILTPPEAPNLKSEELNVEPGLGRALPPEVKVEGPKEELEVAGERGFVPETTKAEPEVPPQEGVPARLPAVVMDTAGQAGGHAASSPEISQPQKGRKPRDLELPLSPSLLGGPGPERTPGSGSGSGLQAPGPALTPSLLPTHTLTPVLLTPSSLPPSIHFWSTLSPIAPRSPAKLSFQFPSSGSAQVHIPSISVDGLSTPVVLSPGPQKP
# How it was run: as §1
# GABPA = molecular target: T3, GABPA (Homo sapiens, UniProt Q06546 1-454); settings: protein: recombinant; tags: N-terminal GST; dsDNA, one strand shown
# T3 sequence: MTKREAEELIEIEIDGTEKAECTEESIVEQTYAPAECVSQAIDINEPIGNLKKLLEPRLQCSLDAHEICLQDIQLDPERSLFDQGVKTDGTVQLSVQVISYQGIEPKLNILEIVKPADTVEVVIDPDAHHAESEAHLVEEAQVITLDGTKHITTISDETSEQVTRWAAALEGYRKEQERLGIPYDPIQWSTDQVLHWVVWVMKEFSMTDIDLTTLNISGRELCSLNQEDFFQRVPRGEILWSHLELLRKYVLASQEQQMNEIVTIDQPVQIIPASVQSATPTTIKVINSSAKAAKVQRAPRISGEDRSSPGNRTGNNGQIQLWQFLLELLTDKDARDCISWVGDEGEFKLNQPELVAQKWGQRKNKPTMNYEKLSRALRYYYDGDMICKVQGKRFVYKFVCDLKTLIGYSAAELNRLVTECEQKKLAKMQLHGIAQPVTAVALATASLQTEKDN
# How it was run: as §1
# ERG = molecular target: T4, ERG (Homo sapiens, UniProt P11308 1-479); settings: protein: recombinant; tags: N-terminal GST; dsDNA, one strand shown
# T4 sequence: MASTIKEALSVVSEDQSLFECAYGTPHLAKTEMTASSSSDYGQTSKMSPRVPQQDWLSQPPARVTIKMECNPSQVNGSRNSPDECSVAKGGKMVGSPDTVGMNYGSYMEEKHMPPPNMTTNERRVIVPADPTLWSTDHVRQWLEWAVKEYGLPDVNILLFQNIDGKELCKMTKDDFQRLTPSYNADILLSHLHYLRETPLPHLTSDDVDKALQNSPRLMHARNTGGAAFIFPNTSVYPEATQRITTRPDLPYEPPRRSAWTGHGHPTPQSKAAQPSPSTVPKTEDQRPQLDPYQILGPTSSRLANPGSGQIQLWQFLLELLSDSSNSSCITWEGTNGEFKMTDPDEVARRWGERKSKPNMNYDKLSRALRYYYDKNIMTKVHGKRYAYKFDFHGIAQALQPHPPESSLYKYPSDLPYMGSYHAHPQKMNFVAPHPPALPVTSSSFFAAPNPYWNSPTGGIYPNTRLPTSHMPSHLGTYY
# How it was run: as §1
# ELF1 = ELF1 (Homo sapiens, UniProt P32519 1-619); settings: protein: recombinant; tags: N-terminal GST; dsDNA, one strand shown
# How it was run: as §1
# EHF = molecular target: T5, EHF (Homo sapiens, UniProt Q9NZC4 1-300); settings: protein: recombinant; tags: N-terminal GST; dsDNA, one strand shown
# T5 sequence: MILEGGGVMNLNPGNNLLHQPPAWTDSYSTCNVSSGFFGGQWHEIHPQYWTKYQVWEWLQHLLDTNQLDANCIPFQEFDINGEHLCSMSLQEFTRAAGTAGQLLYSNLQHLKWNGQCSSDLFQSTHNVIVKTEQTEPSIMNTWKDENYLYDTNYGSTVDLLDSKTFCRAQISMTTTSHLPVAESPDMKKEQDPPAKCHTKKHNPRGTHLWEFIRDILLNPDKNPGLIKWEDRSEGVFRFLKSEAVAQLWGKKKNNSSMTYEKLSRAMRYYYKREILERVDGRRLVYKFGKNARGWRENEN
# How it was run: as §1
# SPI1 = SPI1 (Homo sapiens, UniProt P17947 1-270); settings: protein: recombinant; tags: N-terminal GST; dsDNA, one strand shown
# How it was run: as §1
# SPIB = SPIB (Homo sapiens, UniProt Q01892 1-262); settings: protein: recombinant; tags: N-terminal GST; dsDNA, one strand shown
# How it was run: as §1
# ELK3 = molecular target: T6, ELK3 (Homo sapiens, UniProt P41970 1-407); settings: protein: recombinant; tags: N-terminal GST; dsDNA, one strand shown
# T6 sequence: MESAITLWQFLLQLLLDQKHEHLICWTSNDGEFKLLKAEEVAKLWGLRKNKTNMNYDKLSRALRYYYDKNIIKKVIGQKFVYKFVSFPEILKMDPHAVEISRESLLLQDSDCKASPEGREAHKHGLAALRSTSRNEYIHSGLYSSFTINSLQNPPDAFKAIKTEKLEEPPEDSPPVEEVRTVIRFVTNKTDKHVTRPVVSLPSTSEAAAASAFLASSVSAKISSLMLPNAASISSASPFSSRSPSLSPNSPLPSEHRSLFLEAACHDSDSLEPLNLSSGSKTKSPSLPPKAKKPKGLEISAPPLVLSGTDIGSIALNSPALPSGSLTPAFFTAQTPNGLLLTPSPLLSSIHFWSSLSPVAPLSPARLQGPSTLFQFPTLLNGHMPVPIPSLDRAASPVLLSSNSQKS
# How it was run: as §1
# FEV = molecular target: T7, FEV (Homo sapiens, UniProt Q99581 1-238); settings: protein: recombinant; tags: N-terminal GST; dsDNA, one strand shown
# T7 sequence: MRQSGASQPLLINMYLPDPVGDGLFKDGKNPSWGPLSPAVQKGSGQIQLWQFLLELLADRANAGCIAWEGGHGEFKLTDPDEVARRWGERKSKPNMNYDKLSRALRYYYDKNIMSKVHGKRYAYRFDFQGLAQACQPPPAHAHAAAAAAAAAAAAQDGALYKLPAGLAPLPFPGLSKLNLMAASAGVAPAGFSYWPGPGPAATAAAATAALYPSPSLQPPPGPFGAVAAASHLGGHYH
# How it was run: as §1
# ETV5 = ETV5 (Homo sapiens, UniProt P41161 1-510); settings: protein: recombinant; tags: N-terminal GST; dsDNA, one strand shown
# How it was run: as §1
# HSF1 = HSF1 (Homo sapiens, UniProt Q00613 1-529); settings: protein: recombinant; tags: N-terminal GST; chain copies: 3; dsDNA, one strand shown
# How it was run: as §1
# SPIC = molecular target: T8, SPIC (Homo sapiens, UniProt Q8N5J4 1-248); settings: protein: recombinant; tags: N-terminal GST; dsDNA, one strand shown
# T8 sequence: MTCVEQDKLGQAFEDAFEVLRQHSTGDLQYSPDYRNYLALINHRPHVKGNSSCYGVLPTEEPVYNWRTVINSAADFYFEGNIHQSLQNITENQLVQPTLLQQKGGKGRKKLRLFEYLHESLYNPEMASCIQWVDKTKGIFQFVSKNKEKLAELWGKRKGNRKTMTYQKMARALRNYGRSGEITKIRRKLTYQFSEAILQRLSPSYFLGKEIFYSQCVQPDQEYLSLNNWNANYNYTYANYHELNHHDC
# How it was run: as §1
# ELF4 = ELF4 (Homo sapiens, UniProt Q99607 1-663); settings: protein: recombinant; tags: N-terminal GST; dsDNA, one strand shown
# How it was run: as §1
# ELK4 = molecular target: T9, ELK4 (Homo sapiens, UniProt P28324-2 1-405); settings: protein: recombinant; tags: N-terminal GST; dsDNA, one strand shown
# T9 sequence: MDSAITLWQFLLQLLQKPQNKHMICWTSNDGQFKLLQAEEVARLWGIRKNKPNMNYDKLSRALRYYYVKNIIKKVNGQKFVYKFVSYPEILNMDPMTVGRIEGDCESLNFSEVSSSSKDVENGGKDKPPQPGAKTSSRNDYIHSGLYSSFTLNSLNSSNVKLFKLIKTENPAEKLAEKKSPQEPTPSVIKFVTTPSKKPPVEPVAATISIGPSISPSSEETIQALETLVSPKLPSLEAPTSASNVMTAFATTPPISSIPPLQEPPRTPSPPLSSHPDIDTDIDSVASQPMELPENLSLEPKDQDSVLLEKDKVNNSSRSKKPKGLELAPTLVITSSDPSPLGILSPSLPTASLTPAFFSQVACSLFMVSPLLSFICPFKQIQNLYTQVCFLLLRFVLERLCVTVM
# How it was run: as §1
# ETV2 = molecular target: T10, ETV2 (Homo sapiens, UniProt O00321 1-342); settings: protein: recombinant; tags: N-terminal GST; dsDNA, one strand shown
# T10 sequence: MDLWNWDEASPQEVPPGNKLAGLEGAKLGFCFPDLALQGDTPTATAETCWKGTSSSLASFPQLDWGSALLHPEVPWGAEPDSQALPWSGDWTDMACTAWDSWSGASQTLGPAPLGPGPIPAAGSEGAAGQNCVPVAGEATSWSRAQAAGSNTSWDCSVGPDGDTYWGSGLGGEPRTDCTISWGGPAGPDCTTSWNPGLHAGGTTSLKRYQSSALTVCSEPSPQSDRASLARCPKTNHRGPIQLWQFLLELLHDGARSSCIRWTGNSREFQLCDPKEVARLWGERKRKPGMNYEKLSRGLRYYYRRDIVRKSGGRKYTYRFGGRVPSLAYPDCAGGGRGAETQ
# How it was run: as §1
# ELF3 = molecular target: T11, ELF3 (Homo sapiens, UniProt P78545 1-371); settings: protein: recombinant; tags: N-terminal GST; dsDNA, one strand shown
# T11 sequence: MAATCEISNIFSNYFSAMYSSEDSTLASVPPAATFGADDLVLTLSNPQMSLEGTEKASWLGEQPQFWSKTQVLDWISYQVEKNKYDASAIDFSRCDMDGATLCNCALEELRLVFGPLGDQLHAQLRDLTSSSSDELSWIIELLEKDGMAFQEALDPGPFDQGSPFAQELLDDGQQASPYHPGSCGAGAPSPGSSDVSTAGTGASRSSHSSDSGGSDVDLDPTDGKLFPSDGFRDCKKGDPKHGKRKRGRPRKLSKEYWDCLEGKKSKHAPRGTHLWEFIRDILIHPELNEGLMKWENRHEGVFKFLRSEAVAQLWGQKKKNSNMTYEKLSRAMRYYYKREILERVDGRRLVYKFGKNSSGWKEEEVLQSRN
# How it was run: as §1
# CRX = CRX (Homo sapiens, UniProt O43186 1-299); settings: protein: recombinant; tags: N-terminal GST; dsDNA, one strand shown
# How it was run: as §1
# ETV1 = ETV1 (Homo sapiens, UniProt P50549 1-477); settings: protein: recombinant; tags: N-terminal GST; dsDNA, one strand shown
# How it was run: as §1
# SPIB, sequence (Q01892 whole entry): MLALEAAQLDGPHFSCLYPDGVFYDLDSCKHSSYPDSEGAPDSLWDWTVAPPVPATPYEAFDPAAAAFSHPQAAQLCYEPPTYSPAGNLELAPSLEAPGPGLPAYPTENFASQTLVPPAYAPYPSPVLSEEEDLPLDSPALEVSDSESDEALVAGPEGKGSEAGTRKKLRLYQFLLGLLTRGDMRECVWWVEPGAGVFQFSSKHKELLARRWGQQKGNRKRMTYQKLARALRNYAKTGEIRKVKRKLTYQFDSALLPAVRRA
# ETV5, sequence (P41161 whole entry): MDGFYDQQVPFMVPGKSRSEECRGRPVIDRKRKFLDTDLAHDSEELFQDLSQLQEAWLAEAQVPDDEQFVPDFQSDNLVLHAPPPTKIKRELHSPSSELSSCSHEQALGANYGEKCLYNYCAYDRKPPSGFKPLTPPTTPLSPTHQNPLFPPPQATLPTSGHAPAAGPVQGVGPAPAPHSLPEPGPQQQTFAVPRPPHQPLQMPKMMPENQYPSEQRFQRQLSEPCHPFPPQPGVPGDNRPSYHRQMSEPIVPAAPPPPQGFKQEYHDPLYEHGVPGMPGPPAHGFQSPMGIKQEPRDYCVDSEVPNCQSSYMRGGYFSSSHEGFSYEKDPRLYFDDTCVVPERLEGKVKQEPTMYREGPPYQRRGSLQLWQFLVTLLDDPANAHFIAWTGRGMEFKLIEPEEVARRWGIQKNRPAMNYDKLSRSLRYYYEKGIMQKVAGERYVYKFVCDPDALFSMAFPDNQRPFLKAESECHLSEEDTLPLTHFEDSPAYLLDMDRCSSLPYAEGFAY
# ELF1, sequence (P32519 whole entry): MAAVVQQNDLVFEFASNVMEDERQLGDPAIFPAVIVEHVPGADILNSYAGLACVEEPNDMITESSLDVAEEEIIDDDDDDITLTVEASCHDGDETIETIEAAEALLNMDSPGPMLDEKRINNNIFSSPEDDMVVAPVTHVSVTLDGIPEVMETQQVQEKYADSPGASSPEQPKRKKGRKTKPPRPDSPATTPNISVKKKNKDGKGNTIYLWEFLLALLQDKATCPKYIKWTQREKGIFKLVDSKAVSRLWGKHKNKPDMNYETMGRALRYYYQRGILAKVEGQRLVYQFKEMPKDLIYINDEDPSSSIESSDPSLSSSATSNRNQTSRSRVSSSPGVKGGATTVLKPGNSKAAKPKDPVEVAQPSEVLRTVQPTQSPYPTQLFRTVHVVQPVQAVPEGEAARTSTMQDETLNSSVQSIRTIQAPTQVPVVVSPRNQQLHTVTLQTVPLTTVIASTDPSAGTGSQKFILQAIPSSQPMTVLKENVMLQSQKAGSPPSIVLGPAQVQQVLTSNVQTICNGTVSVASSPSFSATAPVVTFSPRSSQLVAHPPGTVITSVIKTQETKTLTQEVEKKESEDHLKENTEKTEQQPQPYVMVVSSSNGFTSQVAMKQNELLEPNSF
# HSF1, sequence (Q00613 whole entry): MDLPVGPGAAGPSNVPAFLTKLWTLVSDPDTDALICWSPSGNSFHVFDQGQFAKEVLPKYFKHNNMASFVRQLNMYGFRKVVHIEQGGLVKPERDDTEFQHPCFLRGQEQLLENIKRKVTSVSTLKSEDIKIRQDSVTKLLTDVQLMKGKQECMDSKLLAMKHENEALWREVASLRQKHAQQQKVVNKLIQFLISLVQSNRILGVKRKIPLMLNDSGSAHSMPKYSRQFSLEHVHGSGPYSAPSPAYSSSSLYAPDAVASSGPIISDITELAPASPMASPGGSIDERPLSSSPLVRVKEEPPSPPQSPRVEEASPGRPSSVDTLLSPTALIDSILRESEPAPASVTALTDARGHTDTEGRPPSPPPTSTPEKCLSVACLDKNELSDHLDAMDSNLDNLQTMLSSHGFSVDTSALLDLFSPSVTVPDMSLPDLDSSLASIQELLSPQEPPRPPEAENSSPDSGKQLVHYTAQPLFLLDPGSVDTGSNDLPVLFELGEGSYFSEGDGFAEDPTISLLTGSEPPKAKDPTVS
# ETV1, sequence (P50549 whole entry): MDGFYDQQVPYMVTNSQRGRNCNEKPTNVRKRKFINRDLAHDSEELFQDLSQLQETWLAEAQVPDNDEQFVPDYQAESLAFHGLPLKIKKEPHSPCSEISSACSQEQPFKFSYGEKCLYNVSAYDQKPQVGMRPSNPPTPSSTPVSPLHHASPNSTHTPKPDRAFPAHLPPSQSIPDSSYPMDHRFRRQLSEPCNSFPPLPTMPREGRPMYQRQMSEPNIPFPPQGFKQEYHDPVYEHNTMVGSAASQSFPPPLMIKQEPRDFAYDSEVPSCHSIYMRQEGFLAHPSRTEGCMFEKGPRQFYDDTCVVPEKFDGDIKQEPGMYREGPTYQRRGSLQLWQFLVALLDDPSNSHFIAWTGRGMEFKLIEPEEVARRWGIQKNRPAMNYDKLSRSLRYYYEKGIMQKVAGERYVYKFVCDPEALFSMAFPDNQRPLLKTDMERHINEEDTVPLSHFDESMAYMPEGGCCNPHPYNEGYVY
# CRX, sequence (O43186 whole entry): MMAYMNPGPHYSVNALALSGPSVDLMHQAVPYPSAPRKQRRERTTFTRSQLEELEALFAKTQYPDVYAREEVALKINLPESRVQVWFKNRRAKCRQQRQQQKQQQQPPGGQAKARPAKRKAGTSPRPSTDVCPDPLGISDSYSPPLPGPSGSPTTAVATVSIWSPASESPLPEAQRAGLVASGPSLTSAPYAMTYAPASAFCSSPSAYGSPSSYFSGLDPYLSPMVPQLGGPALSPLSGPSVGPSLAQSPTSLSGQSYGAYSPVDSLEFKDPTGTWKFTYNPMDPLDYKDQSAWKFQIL
# ELF4, sequence (Q99607 whole entry): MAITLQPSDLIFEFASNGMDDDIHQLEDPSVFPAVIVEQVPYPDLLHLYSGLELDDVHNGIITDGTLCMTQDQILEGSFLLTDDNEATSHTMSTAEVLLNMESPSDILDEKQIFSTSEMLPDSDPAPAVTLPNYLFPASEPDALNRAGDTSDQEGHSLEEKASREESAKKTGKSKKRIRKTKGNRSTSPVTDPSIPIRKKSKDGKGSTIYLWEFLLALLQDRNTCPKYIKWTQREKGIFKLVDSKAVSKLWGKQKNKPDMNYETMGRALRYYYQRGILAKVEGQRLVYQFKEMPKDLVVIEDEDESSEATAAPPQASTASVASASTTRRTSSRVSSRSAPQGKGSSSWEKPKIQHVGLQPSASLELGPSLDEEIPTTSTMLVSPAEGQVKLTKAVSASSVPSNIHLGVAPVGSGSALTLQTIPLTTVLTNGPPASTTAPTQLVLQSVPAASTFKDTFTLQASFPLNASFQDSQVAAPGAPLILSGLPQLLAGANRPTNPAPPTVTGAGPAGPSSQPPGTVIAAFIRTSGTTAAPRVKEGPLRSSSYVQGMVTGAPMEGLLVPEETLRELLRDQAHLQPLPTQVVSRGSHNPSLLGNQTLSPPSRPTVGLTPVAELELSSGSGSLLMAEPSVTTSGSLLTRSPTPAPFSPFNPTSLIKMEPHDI
sequence,measurement,setting,value
ACATAT,binding signal,FLI1,"1.18 fold enrichment (6-mer frequency, TF over GST control)"
same,binding signal,ELK1,"1.25 fold enrichment (6-mer frequency, TF over GST control)"
same,binding signal,GABPA,"1.3 fold enrichment (6-mer frequency, TF over GST control)"
same,binding signal,ERG,"1.25 fold enrichment (6-mer frequency, TF over GST control)"
same,binding signal,ELF1,"1.27 fold enrichment (6-mer frequency, TF over GST control)"
same,binding signal,EHF,"1.22 fold enrichment (6-mer frequency, TF over GST control)"
same,binding signal,SPI1,"1.2 fold enrichment (6-mer frequency, TF over GST control)"
same,binding signal,SPIB,"1.2 fold enrichment (6-mer frequency, TF over GST control)"
same,binding signal,ELK3,"1.28 fold enrichment (6-mer frequency, TF over GST control)"
same,binding signal,FEV,"1.29 fold enrichment (6-mer frequency, TF over GST control)"
same,binding signal,ETV5,"1.32 fold enrichment (6-mer frequency, TF over GST control)"
same,binding signal,HSF1,"1.04 fold enrichment (6-mer frequency, TF over GST control)"
same,binding signal,SPIC,"1.36 fold enrichment (6-mer frequency, TF over GST control)"
same,binding signal,ELF4,"1.3 fold enrichment (6-mer frequency, TF over GST control)"
same,binding signal,ELK4,"1.22 fold enrichment (6-mer frequency, TF over GST control)"
same,binding signal,ETV2,"1.28 fold enrichment (6-mer frequency, TF over GST control)"
same,binding signal,ELF3,"1.25 fold enrichment (6-mer frequency, TF over GST control)"
same,binding signal,CRX,"1.12 fold enrichment (6-mer frequency, TF over GST control)"
same,binding signal,ETV1,"1.26 fold enrichment (6-mer frequency, TF over GST control)"
